The subject of assay [1] is thyroid hormone receptor (rat, GH3 cells). Briefly: qHTS assay to identify small molecule agonists of the thyroid receptor (TR) signaling pathway (AID 743066; calls by dose curve). For orientation: Quantitative high-throughput screening tests each substance at several concentrations.
The nature of assay [2]: qHTS assay to identify small molecule antagonists of the estrogen receptor alpha (ER-alpha) signaling pathway - cell viability counter screen (AID 743074; calls by dose curve;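 further: HEK293 cells carrying ER-alpha-UAS-bla reporter stimulated with 17beta-estradiol; nearly all actives have a fitted effect of over 45% in size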).
A short description of assay [3]: qHTS assay to identify small molecule antagonists of the estrogen receptor alpha (ER-alpha) signaling pathway using the BG1 cell line - cell viability counter screen (AID 743081).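 Further: compound given together with 17beta-estradiol as the ER stimulus; series mostly up to about 70 µM; nearly all actives have a fitted effect of over 45% in size.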
Assay [4] is described as follows: qHTS assay to identify aromatase inhibitors - cell viability counter screen (AID 743084).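 Further: cells stimulated with testosterone during compound exposure; nearly all actives have a fitted effect of over 55% in size.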
Assay [5] is described as follows: qHTS assay to identify small molecule that activate the aryl hydrocarbon receptor (AhR) signaling pathway - cell viability counter screen (AID 743086).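 Further: HepG2 liver cells carrying the AhR DRE luciferase reporter; series mostly up to about 70 µM; nearly all actives have a fitted effect of over 45% in size.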 An outline of the steps: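 HepG2-AhR-luc (HG2L7.5c1) cells, 4000/well, treated 24 h at 37 C with compound; viability measured as CellTiter-Fluor fluorescence after 30 min in the same wells as the luciferase read.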

The target of assay [6] is Peroxisome proliferator-activated receptor gamma (Homo sapiens) (UniProt P37231). As to the kind of experiment: qHTS assay to identify small molecule agonists of the peroxisome proliferator-activated receptor gamma (PPARg) signaling pathway (AID 743094; active means well fitted activation curve with a large enough effect in the signal ratio in the repeat runs, not every such curve was filed as active; the % refers to the signal ratio). An outline of the steps:
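Compounds dissolved in DMSO were added to PPARg UAS-bla HEK293H cells for 17 h at 37C, and reporter expression was quantified by fluorescence intensity after 1 h with LiveBLAzer B/G FRET substrate.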

A short description of assay [7]: qHTS assay for small molecule activators of the heat shock response signaling pathway - cell viability counter screen (AID 743209). Further: nearly all actives have a fitted effect of over 50% in size. An outline of the steps:
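Readout: CellTiter-Glo luminescence, 30 min at room temperature. System: HSE-bla HeLa cells, 1500/well, plated overnight. Treatment: compounds in DMSO, 5 h at 37 C.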

Assay [8] can be described thus: qHTS assay for small molecule activators of the heat shock response signaling pathway (AID 743210; active means well fitted activation curve with a large enough effect in the signal ratio in the repeat runs, with a control signal flat, not every such curve was filed as active; the % refers to the signal ratio; further: series mostly up to about 63 µM). An outline of the steps: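 HSE-bla HeLa cells (beta-lactamase reporter under heat shock response elements), plated overnight, then exposed to compounds 5 h at 37 C; LiveBLAzer B/G FRET substrate added, 2.5 h at room temperature, fluorescence intensity read.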
The nature of assay [9]: qHTS assay to identify small molecule agonists of the peroxisome proliferator-activated receptor delta (PPARd) signaling pathway - cell viability counter screen (AID 743211). Further: nearly all actives have a fitted effect of over 55% in size. The essentials: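 Counter screen for cytotoxicity run in parallel with the PPARd reporter screen. Beta-lactamase reporter HEK293H cells exposed to compounds 17 h; ATP-based CellTiter-Glo luminescence quantified viability.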

Assay [10] concerns the target Peroxisome proliferator-activated receptor gamma (Homo sapiens) (UniProt P37231). As to the kind of experiment: qHTS assay to identify small molecule antagonists of the peroxisome proliferator-activated receptor gamma (PPARg) signaling pathway (AID 743191; calls by dose curve; further: series mostly up to about 63 µM; nearly all actives have a fitted effect of over 30% in size). The essentials: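 GeneBLAzer PPARg UAS-bla HEK293H cells, 5 h post-plating, exposed to compounds 17 h at 37C. LiveBLAzer B/G FRET substrate added for 1 h at room temperature; beta-lactamase reporter read by fluorescence intensity.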

Assay [11] in a line: qHTS assay to identify small molecule antagonists of the peroxisome proliferator-activated receptor gamma (PPARg) signaling pathway - cell viability counter screen (AID 743194). Further: nearly all actives have a fitted effect of over 55% in size. The conditions noted are these: Potency: co-treated with 50 nM rosiglitazone. The essentials:
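Cytotoxicity counter screen in PPARg-bla HEK293H cells, same wells as reporter assay. Compounds plus 50 nM rosiglitazone (final) for 17 h at 37 C, then viability read by CellTiter-Glo luminescence.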

Assay [12] is described as follows: qHTS assay for small molecule agonists of the antioxidant response element (ARE) signaling pathway - cell viability counter screen (AID 743203; calls by dose curve; further: nearly all actives have a fitted effect of over 55% in size). The essentials:
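Following 16 hrs of compound treatment at 37C, HepG2 cells with an ARE-controlled beta-lactamase gene were lysed with CellTiter-Glo. Luminescence was read after 30 min at room temperature.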

The next assay addresses Aromatase (Homo sapiens) (UniProt P11511). Briefly: qHTS assay to identify aromatase inhibitors (AID 743083).
Assay [13] deals with Aryl hydrocarbon receptor (Homo sapiens) (UniProt P35869). As to the kind of experiment: qHTS assay to identify small molecule that activate the aryl hydrocarbon receptor (AhR) signaling pathway (AID 743085). Further: nearly all actives have a fitted effect of over 15% in size. Further: potency means the concentration at half of the fitted maximal effect.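 On activation: HG2L7.5c1 human HepG2 liver cells with stably integrated DRE-driven firefly reporter; series mostly up to about 70 µM.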 The essentials: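 Compounds were tested in HepG2 hepatocellular carcinoma cells harbouring a stably integrated luciferase gene under control of 20 DREs. Increased reporter signal after 24 h treatment at 37C was taken as AhR activation.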

A short description of assay [14]: qHTS assay for small molecule agonists of the antioxidant response element (ARE) signaling pathway (AID 743202; active means well fitted activation curve with a large enough effect in the signal ratio in the repeat runs, not every such curve was filed as active; the % refers to the signal ratio). An outline of the steps: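 ARE-bla HepG2 cells (beta-lactamase reporter under the antioxidant response element), plated 5 hours, then exposed to compounds 16 hours at 37 C. LiveBLAzer B/G FRET substrate added for 2 hours at room temperature; fluorescence intensity read.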

Assay [15] has as its target Estrogen receptor (Homo sapiens) (UniProt P03372). As to the kind of experiment: qHTS assay to identify small molecule antagonists of the estrogen receptor alpha (ER-alpha) signaling pathway (AID 743069; active means well fitted curve in the direction sought with a large enough effect in the signal ratio in the repeat runs, not every such curve was filed as active; the % refers to the signal ratio). An outline of the steps:
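HEK293 ER-alpha-UAS-bla GripTite cells, held overnight in 2% charcoal-stripped FBS, 5,000 cells/well, preincubated 4 h, then compound plus 17beta-estradiol for 18 h at 37C. Beta-lactamase read by LiveBLAzer B/G FRET substrate, 2 h at room temperature.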

Assay [16] has the same target. As to the kind of experiment: qHTS assay to identify small molecule agonists of the estrogen receptor alpha (ER-alpha) signaling pathway (AID 743075; calls by dose curve).
The target is the same in assay [17]. As to the kind of experiment: qHTS assay to identify small molecule agonists of the estrogen receptor alpha (ER-alpha) signaling pathway using the BG1 cell line (AID 743079). Further: potency means the concentration at half of the fitted maximal effect; nearly all actives have a fitted effect of over 20% in size. The conditions noted are these: BG1Luc4E2 cells, ERE-luciferase agonist, 22 h.
Assay [18] in a line: qHTS assay to identify small molecule antagonists of the estrogen receptor alpha (ER-alpha) signaling pathway using the BG1 cell line (AID 743080; calls by dose curve;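 further: BG1 cells stimulated with 17beta-estradiol alongside compound; nearly all actives have a fitted effect of over 25% in size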; further: potency means the concentration at half of the fitted maximal effect). An outline of the steps: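 After 5 days in phenol-red-free 10% charcoal-stripped FBS medium, BG1-Luc-4E2 cells were seeded, left 24 h at 37 C, co-treated with compounds and 17beta-estradiol for 21.5 h, then assayed for viability and luciferase.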

Experimental findings from PubChem BioAssay (Tox21) are described below.

SMILES strings stand for the structures. Records with an inconclusive call do not appear. Active and inactive are the calls of the source. Unless noted, the call rests on the fitted dose curve; in most records, active means well fitted curve in the direction sought with a large enough effect in the repeat runs; inconclusive means weak or mixed curves; inactive means no such curve, though single readings can be large; an effect the other way counts as inactive or inconclusive.

Chain of Peroxisome proliferator-activated receptor gamma (Homo sapiens) (P37231 whole entry, looked up): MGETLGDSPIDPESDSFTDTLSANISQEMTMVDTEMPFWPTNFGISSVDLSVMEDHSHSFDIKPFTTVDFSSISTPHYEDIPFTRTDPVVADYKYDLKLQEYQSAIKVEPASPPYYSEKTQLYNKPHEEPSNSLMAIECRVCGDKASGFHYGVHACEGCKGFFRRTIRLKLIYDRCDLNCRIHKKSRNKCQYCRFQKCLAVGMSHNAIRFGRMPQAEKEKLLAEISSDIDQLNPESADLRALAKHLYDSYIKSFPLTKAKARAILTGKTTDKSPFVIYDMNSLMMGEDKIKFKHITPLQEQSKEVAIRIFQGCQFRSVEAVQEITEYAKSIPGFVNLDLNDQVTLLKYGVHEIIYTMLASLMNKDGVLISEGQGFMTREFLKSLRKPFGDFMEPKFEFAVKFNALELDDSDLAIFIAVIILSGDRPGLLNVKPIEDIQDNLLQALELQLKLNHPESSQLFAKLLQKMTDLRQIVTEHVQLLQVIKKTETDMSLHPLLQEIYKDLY
Chain of Aryl hydrocarbon receptor (Homo sapiens) (P35869 whole entry, looked up): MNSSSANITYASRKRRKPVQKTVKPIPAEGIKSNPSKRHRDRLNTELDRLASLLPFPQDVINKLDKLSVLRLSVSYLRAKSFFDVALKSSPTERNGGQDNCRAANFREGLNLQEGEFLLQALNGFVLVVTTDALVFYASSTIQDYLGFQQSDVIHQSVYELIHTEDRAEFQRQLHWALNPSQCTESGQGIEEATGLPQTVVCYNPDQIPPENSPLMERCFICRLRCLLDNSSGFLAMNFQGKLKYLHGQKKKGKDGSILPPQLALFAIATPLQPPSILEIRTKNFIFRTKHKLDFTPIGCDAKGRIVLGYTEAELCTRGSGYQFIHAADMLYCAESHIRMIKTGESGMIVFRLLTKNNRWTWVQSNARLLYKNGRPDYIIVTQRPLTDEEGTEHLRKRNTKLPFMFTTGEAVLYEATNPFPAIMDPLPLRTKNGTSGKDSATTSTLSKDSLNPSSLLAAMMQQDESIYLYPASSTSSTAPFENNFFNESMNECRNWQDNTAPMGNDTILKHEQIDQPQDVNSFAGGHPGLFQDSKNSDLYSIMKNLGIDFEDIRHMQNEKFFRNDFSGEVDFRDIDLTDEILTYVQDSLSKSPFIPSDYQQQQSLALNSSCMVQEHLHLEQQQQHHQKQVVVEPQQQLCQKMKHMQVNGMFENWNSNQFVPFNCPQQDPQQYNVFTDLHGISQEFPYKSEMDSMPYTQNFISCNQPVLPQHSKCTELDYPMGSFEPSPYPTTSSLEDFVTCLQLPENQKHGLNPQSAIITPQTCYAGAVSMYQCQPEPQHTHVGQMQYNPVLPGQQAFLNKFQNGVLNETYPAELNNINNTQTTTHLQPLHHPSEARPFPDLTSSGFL
Chain of Estrogen receptor (Homo sapiens) (P03372 whole entry, looked up): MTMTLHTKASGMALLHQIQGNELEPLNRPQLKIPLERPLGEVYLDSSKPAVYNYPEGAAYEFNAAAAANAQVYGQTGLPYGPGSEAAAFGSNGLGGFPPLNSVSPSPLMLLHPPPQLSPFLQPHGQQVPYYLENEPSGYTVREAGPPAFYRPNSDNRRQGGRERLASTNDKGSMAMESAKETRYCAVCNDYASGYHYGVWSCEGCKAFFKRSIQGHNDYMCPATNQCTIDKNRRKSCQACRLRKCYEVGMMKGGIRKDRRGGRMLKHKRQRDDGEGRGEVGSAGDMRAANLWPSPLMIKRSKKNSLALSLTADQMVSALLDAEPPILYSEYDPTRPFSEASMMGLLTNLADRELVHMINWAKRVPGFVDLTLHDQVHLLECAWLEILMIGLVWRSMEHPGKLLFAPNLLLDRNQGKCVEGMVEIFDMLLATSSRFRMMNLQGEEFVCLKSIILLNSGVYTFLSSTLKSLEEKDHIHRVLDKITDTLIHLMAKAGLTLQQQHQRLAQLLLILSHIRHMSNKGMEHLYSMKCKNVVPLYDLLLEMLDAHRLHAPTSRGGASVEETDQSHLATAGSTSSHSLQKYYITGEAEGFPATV
Chain of Aromatase (Homo sapiens) (P11511 whole entry, looked up): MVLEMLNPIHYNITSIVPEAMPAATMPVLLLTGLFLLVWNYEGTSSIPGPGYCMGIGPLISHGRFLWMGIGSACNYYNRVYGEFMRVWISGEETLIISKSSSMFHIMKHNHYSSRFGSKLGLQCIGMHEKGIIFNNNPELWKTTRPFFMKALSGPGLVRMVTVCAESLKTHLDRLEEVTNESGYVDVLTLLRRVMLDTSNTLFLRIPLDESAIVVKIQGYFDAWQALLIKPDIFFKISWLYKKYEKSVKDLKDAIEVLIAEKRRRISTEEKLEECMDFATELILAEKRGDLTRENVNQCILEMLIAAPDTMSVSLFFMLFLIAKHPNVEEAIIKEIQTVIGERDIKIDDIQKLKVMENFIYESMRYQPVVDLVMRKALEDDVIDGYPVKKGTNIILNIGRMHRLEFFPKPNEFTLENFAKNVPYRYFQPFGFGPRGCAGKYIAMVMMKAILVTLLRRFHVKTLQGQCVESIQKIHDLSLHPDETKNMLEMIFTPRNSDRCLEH

On to `CCCSP(=O)(OCC)Oc1ccc(Br)cc1Cl` (centres undefined), for which the Potency result in assay [1], in assay [3], in [4], in assay [7] and in [9] was “inactive” in each case. Besides, the result in [2], in assay [5], in assay [6] and in [8] was inactive.

For `CC(C(O)c1ccccc1)N(C)C/C=C/c1ccccc1` (centres undefined), the Potency entry in assay [10], in assay [11], in assay [12] and in assay [7] was “inactive” throughout. Besides, the call in assay [8] was inactive.

With `CCCCOC(=O)c1ccccc1N`, the call in assay [2], in assay [5], in assay [6] and in assay [8] was inactive. In addition, the Potency entry (in assay [3]; with Aromatase (Homo sapiens); in assay [4]; in assay [13]; in assay [11]; in [12]) was “inactive” each time. In addition, the Potency result in assay [7] and in assay [9] was “inactive” in each case.

As to `O=C1CN2CCOC2(c2ccccc2Cl)c2cc(Cl)ccc2N1` (centres undefined), the Potency entry in assay [11], in assay [12] and in [7] was “inactive” in each case. Besides, in [8], the result was inactive.

As for `Fc1cc(Br)ccc1CBr`, the Potency result in assay [10], in assay [11], in assay [14], in assay [12], in assay [7] and in assay [9] was “inactive” in each case. Further, the compound was called inactive in [8].

Regarding `CCOP(=S)(OCC)SCSP(=S)(OCC)OCC`, the Potency result (in assay [1]; in [15]; in [16]; in [18]; in [3]; with Aromatase (Homo sapiens)) was “inactive” throughout. Also, the Potency result in [4], in assay [10], in assay [11], in assay [12], in assay [7] and in assay [9] was “inactive” each time. For the same compound, the compound was called inactive in [2], in assay [5], in [6] and in [8]. Besides, the Potency in [17] was 38.6 µM (active).

In the case of `c1ccc(N2CCNCC2)cc1`, the Potency entry in assay [11], in assay [14], in [7] and in assay [9] was “inactive” in each case.

In the case of `OC(c1ccccc1)(c1ccccc1)C1CCNCC1`, the Potency result (in assay [1]; in assay [3]; with Aromatase (Homo sapiens); in [4]; in assay [13]; in assay [10]) was “inactive” in each case. For the same compound, the Potency result in assay [11], in assay [12], in assay [7] and in [9] was “inactive” each time. Moreover, the compound was classed as inactive in assay [2], in assay [5], in assay [6] and in assay [8].

`CC(Oc1ccc(Oc2ncc(C(F)(F)F)cc2Cl)cc1)C(=O)O` (centres undefined): the Potency entry in assay [1], in [16], in assay [18], in [3], in assay [4] and in assay [13] was “inactive” in each case. The Potency entry in [11], in [12] and in [7] was “inactive” throughout. Moreover, the compound was classed as inactive in [2] and in assay [5].

As for `CCCSP(=S)(OCC)Oc1ccc(Cl)cc1Cl` (centres undefined), the Potency entry (in assay [1]; in [15]; in assay [18]; in assay [3]; with Aromatase (Homo sapiens); in [4]) was “inactive” each time. For the same compound, the Potency result in [10], in [11] and in [12] was “inactive” each time. Further, the result in [2], in assay [5] and in assay [6] was inactive. Moreover, the Potency is 38.6 µM (active) in assay [17] and 54.5 µM (active) in assay [13].

For `Cc1ncc2n1-c1ccc(Cl)cc1C(c1ccccc1F)=NC2`, the Potency entry (in [1]; in assay [16]; in assay [3]; with Aromatase (Homo sapiens); in assay [4]; in assay [10]) was “inactive” throughout. Also, the Potency entry in assay [12], in assay [7] and in assay [9] was “inactive” throughout. Moreover, the Potency in assay [18] is 11.9 µM (active). Further, the compound was classed as inactive in assay [5].

Regarding `CC1(C(=O)Nc2ccc(O)c(Cl)c2Cl)CCCCC1`, the Potency entry in [1], in assay [3], in assay [13], in assay [10], in assay [11] and in assay [12] was “inactive” each time. In addition, the Potency result in assay [7] is “inactive”. Moreover, the compound was classed as inactive in assay [2], in assay [5], in assay [6] and in assay [8].

`C[C@]12CC[C@H]3[C@@H](CCC4=CC(=O)CC[C@@]43C)[C@@H]1CC[C@@H]2C(=O)O`: the Potency result in [11], in assay [12], in [7] and in assay [9] was “inactive” in each case. Also, the call in [8] was inactive.

With `CN1C(=S)CN=C(c2ccccc2)c2cc(Cl)ccc21`, the Potency entry (in assay [1]; in [16]; in assay [3]; with Aromatase (Homo sapiens); in [4]; in [13]) was “inactive” throughout. In addition, the Potency result in assay [10], in assay [14], in assay [12], in assay [7] and in assay [9] was “inactive” in each case. Moreover, the result in assay [2], in assay [5] and in assay [8] was inactive. For the same compound, the Potency in assay [18] was 13.3 µM (active).
